According to ChEMBL document CHEMBL4513216, “Probing the Open Global Health Chemical Diversity Library for Multistage-Active Starting Points for Next-Generation Antimalarials” (ACS Infect Dis, 2020):
Among all 69,000 compounds or so, about 8,600 (12%) showed an effect of 50% or more. Many of the other results were omitted from the sample, so strong results are more common in it than they were.

tested on: Plasmodium berghei; assay: Screen against P. berghei liver stage (PbLuc), transformed with Luciferase, at 10uM; assay type: functional, HepG2; settings: tested at 10 uM

Row | SMILES | INHIBITION [%]
1 | CCOc1ccc(C(=O)CCC(=O)N(C)Cc2noc(C)n2)cc1C | 11.9
2 | COCC(c1cccc(C(F)(F)F)c1)N(C)C(=O)c1cccnc1 (stereo unspecified) | -34.5
3 | CNC(=O)N1CC[C@@H]2CN(Cc3cccc(Cl)c3)S(=O)(=O)[C@@H]2CC1 | -2.17
4 | C[C@H](NC(=O)C1CCCC1)c1nc2cc(-c3ccc(F)cc3)ncn2n1 | 58.1
5 | Cc1noc(C)c1CN(C)C(=O)c1n[nH]c(N)c1-c1ccccc1 | -3.96
6 | Cc1cccc(C)c1OCCCN1CCN(CC2CCCO2)CC1 (stereo unspecified) | 67.1
7 | Cc1cc(NCCO)nc(N2CCC(Cc3ccccc3)CC2)c1C#N | 29.1
8 | CCNc1cc2c(nn1)CCN(C(=O)c1c(C)noc1C)C2 | 14.1
9 | Cn1cc(-c2csc(N3CCSCC3)n2)cn1 | -42.1
10 | O=C(CN1C(=O)CCC1=O)NCc1nn(C2CCCC2)c2c1CCCC2 | 56.3
11 | CC(C)Nc1ncnc2c1CCN(C(=O)N1CCOCC1)CC2 | 75.4
12 | NC(=O)CNC1(c2ccc(Br)cc2)CCOCC1 | 19.4
13 | Cc1ccnc(OC[C@]23COC[C@H]2CN(C(=O)c2cnccn2)C3)n1 | 32.2
14 | CC(OCC1CC1)C(=O)Nc1cccc(C(=O)Nc2ccncc2)c1 (stereo unspecified) | 82.4
15 | CCn1cc(Cl)c(C(=O)Nc2ccc3c(c2)C(C)(C)C(=O)N3C)n1 | 20.9
16 | c1ccc(COc2ccccc2CNC2CCc3ncnn3C2)cc1 (stereo unspecified) | 26.9
17 | Cc1nonc1NC(=O)C1SCCc2ccccc21 (stereo unspecified) | -92.8
18 | O=C(NCc1ccc(F)cc1)NCC(O)(c1cccs1)C1CC1 (stereo unspecified) | -11.8
19 | Cc1ccnc(OCC(=O)N2CCC(C(N)=O)CC2)n1 | 26.4

Row | SMILES | INHIBITION [%]
20 | Cc1oc(C)c(C(=O)N2CCCN(c3nccs3)CC2)c1C | -21.7
21 | COCC(=O)N1CCN(Cn2nc(C)c(Br)c2C)CC1 | -36.4
22 | N#CC1(C(=O)N2C[C@H](Nc3ncccn3)[C@@H](C3CC3)C2)CCOCC1 | -28.4
23 | Cc1cc(CN2CCN(C(=O)NCc3cccs3)CC2)on1 | 14.1
24 | Cc1cc2c(N3CCC(N(C)CCc4cnn(C)c4)CC3)ncnc2s1 | 51.2
25 | COc1ccccc1CCN(C)Cc1nc(N)nc(N(C)C)n1 | 34.1
26 | Cc1ccccc1C1(C(=O)NCCN(C)C)CCOCC1 | 18.9665
27 | O=C(COc1ccccc1)N1C[C@@H](O)[C@H](N2CCCC2)C1 | 37
28 | Cc1ccc(-c2nc(CN(Cc3ccco3)C3CCS(=O)(=O)C3)cs2)o1 (stereo unspecified) | 62.8
29 | CN(C)CCN(Cc1cccc(C(F)(F)F)c1)C(=O)c1cc[nH]n1 | 22.4
30 | CN(C)c1nc2c(c(N(C)C)n1)CCN(C(=O)CN1CCC(O)CC1)C2 | 56.1
31 | CN(C)S(=O)(=O)N1CCN(c2cc(-n3cccc3)ncn2)CC1 | 14.4
32 | COc1cccc(C2(C(=O)NC3CCc4nccn4C3)CCCC2)c1 (stereo unspecified) | 34.6
33 | COCCN1CCC(C(=O)c2cc(F)ccc2F)CC1 | 5.03
34 | CNC(=O)[C@H]1C[C@@H]2CN(S(=O)(=O)c3ccc(OC)cc3)C[C@@H]2N1C | 46.6
35 | Cc1noc(C)c1C(=O)NCc1ccc(N2CCCCCC2)nc1 | 25.6
36 | O=C(c1cccs1)N1CC[C@@H](N2CCOCC2)[C@@H]1Cc1ccccc1 | 19.4
37 | Clc1ccc(-c2cnc(CNC3CCc4ncnn4C3)o2)cc1 (stereo unspecified) | 39.6
38 | CC(C)c1nc2n(n1)CC(NCc1nnc(C(C)C)o1)CC2 (stereo unspecified) | 18.9

Row | SMILES | INHIBITION [%]
39 | CC(C)c1cc(C(=O)NCC2CCCN(c3ncccn3)C2)n(C)n1 (stereo unspecified) | 70
40 | Cc1nc(N(C)C)nc(C)c1NS(=O)(=O)c1ccc(F)cc1F | -7.81
41 | O=C(CC1CCCC1)N1CCCC1c1ccc(CN2CCOCC2)cn1 (stereo unspecified) | 30.25
42 | O=C(O)CN1CCC(c2ccccc2)CC1 | 1.03
43 | CNc1ccc(CC2CCCN(C(=O)c3cnco3)C2)nn1 (stereo unspecified) | 1.11
44 | Cc1ncccc1C(=O)NCC(C)Oc1ccc(F)cc1 (stereo unspecified) | 10.1
45 | Cc1cnn(CC2CCCN2c2ncnc3ccccc23)c1 (stereo unspecified) | 75.9
46 | CC1CCN(C(=O)c2cn(-c3ccc(C(F)(F)F)cn3)nn2)CC1 | 2.55
47 | O=C(Nc1cccc(F)c1)C1CCCN1c1nccs1 (stereo unspecified) | 7.75
48 | c1ccc(-c2nnc(C3CCCN(CC4CCCCC4)C3)o2)nc1 (stereo unspecified) | 7.52
49 | O=C1NCC[C@]12CN(Cc1ccncc1)C[C@H]2c1ccccc1 | 51.3
50 | Cc1ccc(N2CCc3sc(C(=O)NCCN4CCCC4)cc32)nn1 | -15.2
51 | CC(C)S(=O)(=O)N1C[C@@H](O)[C@H](N(C)Cc2ccc(F)cc2)C1 | 30.75
52 | Cc1ccc(-c2cc(C(=O)NCCN3CCCS3(=O)=O)[nH]n2)cc1 | -8.15
53 | Oc1cc(-c2ccccn2)nc(C2CCN(Cc3ccncc3)CC2)n1 | -44.8
54 | c1cc2c(cc1Cn1cc(C3CCCNC3)nn1)CCCO2 (stereo unspecified) | 16.7
55 | CCc1nnc(S(=O)(=O)Cc2cc(Cl)c3c(c2)OCO3)n1C | 24.8
56 | CN(Cc1cc2n(n1)CCCN(C(=O)N1CCCC1)C2)Cc1nccs1 | 38.5
